Laboratory results taken from PubChem BioAssay (NCATS).
Results filed as inconclusive are left out. Entries that show only a call come without a potency. The source made the active and inactive calls. Calls follow the shape of the dose curve; as a rule, active = well fitted inhibition curve with a large enough effect; inconclusive = small, poorly fitted or top-dose-only effect; inactive = flat fitted curve, though single readings scatter.

Tests used:
Experiment in all cases: qHTS profiling for inhibitors of Plasmodium falciparum proliferation (AID 504749); also: nearly all actives have a fitted effect of over 60% in size
Settings in all cases: P. falciparum in erythrocytes, SYBR Green DNA, 72 h; series mostly up to 28.7 µM
AA1029 = tested on: AA1029
In short: (§1)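 Three-day growth assay of blood-stage parasites in erythrocytes (0.3% parasitemia, 2.5% hematocrit) at 37 C, 5% CO2, quantified by SYBR Green DNA staining after overnight detergent lysis.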

AS120 = tested on: AS120
In short: as §1

ATS189 = tested on: ATS189
In short: as §1

ATS95 = tested on: ATS95
In short: as §1

C2A = tested on: C2A
In short: as §1

CP185 = tested on: CP185
In short: as §1

CP191 = tested on: CP191
In short: as §1

CP192 = tested on: CP192
In short: as §1

CP194 = tested on: CP194
In short: as §1

CP201 = tested on: CP201
In short: as §1
Potency is read from the fitted curve at half-maximal effect.

Compound	Potency (AA1029)	Potency (AS120)	Potency (ATS189)	Potency (ATS95)	Potency (C2A)	Potency (CP185)	Potency (CP191)	Potency (CP192)	Potency (CP194)	Potency (CP201)
CC(=O)Oc1ccc(C)cc1	inactive	inactive	inactive	inactive	inactive	inactive	inactive	inactive	inactive	inactive
FC1(F)C(F)(F)C(F)(F)C2(F)C(F)(F)C(F)(F)C(F)(F)C(F)(F)C2(F)C1(F)F (stereo not given)	inactive	inactive	inactive	inactive	inactive	inactive	inactive	inactive	inactive	inactive
CCCCCCCCNC(C)C(O)c1ccc(SC(C)C)cc1 (stereo not given)	1 µM (active)	0.891 µM (active)	0.631 µM (active)	1.26 µM (active)	0.891 µM (active)	0.891 µM (active)	0.794 µM (active)	2.13 µM (active)	1.9 µM (active)	3.79 µM (active)
Nc1ccc(S(=O)(=O)NCc2ccccc2)cc1	inactive	inactive	inactive	inactive	inactive	inactive	inactive	inactive	inactive	inactive
COc1ccccc1N1CCN(CCCCNC(=O)c2ccc(-c3ccc(C(C)=O)cc3)cc2)CC1	inactive	inactive	inactive	inactive	inactive	inactive	inactive	inactive	inactive	inactive
CC(C)Cc1ccc(CC(=O)O)cc1	inactive	inactive	inactive	inactive	inactive	inactive	inactive	inactive	inactive	inactive
COc1cc(C(=O)NCc2ccc(OCCN(C)C)cc2)cc(OC)c1OC	inactive	inactive	inactive	inactive	inactive	inactive	inactive	inactive	inactive	inactive
CCCCCCCCOc1ccc(C(=O)c2ccccc2)c(O)c1	inactive	inactive	inactive	inactive	inactive	inactive	inactive	inactive	inactive	inactive
CCCCCCCC/C=C\CCCCCCCCN	inactive	inactive	inactive	inactive	inactive	inactive	inactive	inactive	inactive	inactive
CCNC(=O)NCc1cccc(Cl)c1	inactive	inactive	inactive	inactive	inactive	inactive	inactive	inactive	inactive	inactive
C#C[C@]1(O)CC[C@H]2[C@@H]3CCC4=Cc5oncc5C[C@]4(C)[C@H]3CC[C@@]21C	inactive	inactive	inactive	inactive	inactive	inactive	inactive	inactive	inactive	inactive
NC(=S)N/N=C/c1cccnc1	inactive	inactive	inactive	inactive	inactive	inactive	inactive	inactive	inactive	inactive
Nc1ccc(C(=O)NCC(=O)O)cc1	inactive	inactive	inactive	inactive	inactive	inactive	inactive	inactive	inactive	inactive
Cc1ccc(O)c([C@H](CCN(C(C)C)C(C)C)c2ccccc2)c1	3.16 µM (active)	2.51 µM (active)	3.98 µM (active)	3.55 µM (active)	11.2 µM (active)	10 µM (active)	7.08 µM (active)	13.5 µM (active)	5.36 µM (active)	13.5 µM (active)
COc1cc(NS(=O)(=O)c2ccc(N)cc2)ncn1	inactive	inactive	inactive	inactive	inactive	inactive	inactive	inactive	inactive	inactive
CCCCNc1ccc(C(=O)OCCOCCOCCOCCOCCOCCOCCOCCOCCOC)cc1	inactive	inactive	inactive	inactive	inactive	inactive	inactive	inactive	inactive	inactive
CCN1/C(=C/C=C/c2sc3ccccc3[n+]2CC)Sc2ccccc21	0.178 µM (active)	0.199 µM (active)	0.158 µM (active)	0.178 µM (active)	0.126 µM (active)	0.112 µM (active)	0.1 µM (active)	0.379 µM (active)	0.478 µM (active)	0.849 µM (active)
C[N+]1(CC2COC(c3ccccc3)(C3CCCCC3)O2)CCCCC1 (stereo not given)	5.01 µM (active)	7.08 µM (active)	8.91 µM (active)	6.31 µM (active)	10 µM (active)	5.01 µM (active)	5.62 µM (active)	4.78 µM (active)	6.01 µM (active)	10.7 µM (active)
COc1cc(C(=S)N2CCOCC2)ccc1O	inactive	inactive	inactive	inactive	inactive	inactive	inactive	inactive	inactive	inactive
O=C(O)C(Cc1cc(I)c(O)c(I)c1)c1ccccc1 (stereo not given)	inactive	inactive	inactive	inactive	inactive	inactive	inactive	inactive	inactive	inactive
COc1ccc2c(c1)c1c3n2CCN(C)C3=NCC1	inactive	inactive	inactive	inactive	inactive	inactive	inactive	inactive	inactive	inactive
O=C(O)CCC(=O)Nc1ccc(S(=O)(=O)Nc2nccs2)cc1	inactive	inactive	inactive	inactive	inactive	inactive	inactive	inactive	inactive	inactive
